Data from the supplement of paper PMC10338343.
± gives the standard deviation. The full ranking holds about 6,600 sequences; the median of “pre-steady-state target cleavage rate” is about 0.07, and the highest 2% start at about 0.72. The sample holds the highest values, similar sequences and a random draw of the others, so the mix is not that of the screen.

Tested on: MIWI (PIWIL1) piRISC loaded with Kctd7 piRNA (30 nt)
Test: pre-steady-state target cleavage rate (min^-1); MIWI and MILI are mouse PIWI proteins and EfPiwi is from a freshwater sponge; tags in brackets are library labels; higher = faster piRNA-guided slicing of the target
Settings: guide: Kctd7 piRNA 5'p-UGUUAAUCUCUCAGAGAAGGUGACAGUGAU; auxiliary factor: 500 nM mouse GTSF1
Procedure: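 Cleave-'n-Seq: a library of target RNAs (target site embedded in constant flanks, ACAGCATTCCGCGTTAGTGATATCCG... 5' flank; DNA-blocked outside the site) at 0.1 nM was incubated with 1 nM active mouse MILI or MIWI piRISC (synthetic 5'-monophosphorylated piRNA guide) with or without 500 nM mouse GTSF1 at 33 °C for 1 min to 16 h. Uncleaved targets were sequenced and normalised to non-target controls, and the pooled three trials were fitted to a burst-and-steady-state model to give the pre-steady-state cleavage rate (min^-1; k3 is constrained to at most 1e-4). Sequence is the target site only; target names encode pairing extent (gX:gY) and contiguous / 1-mismatch / 2-mismatch / bulge geometry. Fits with R² ≤ 0 are excluded.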

Sequence | pre-steady-state target cleavage rate
UACACUGUCAACUUCUCUGAGAGAUUAACA | 0.796 ± 0.035
AUCACUGUCGACCUUCUCUGAGAGAUUAACA | 0.172 ± 0.017
UAGUCGGUCACCUUCUCUGAGAGAUUAACA | 0.73 ± 0.037
AUCACUGUCAACUUCUCUGAGAGAUUAACA | 0.793 ± 0.045
UACACUGUCACCUUCUCUGAGUGAUUUACA | 0.0176 ± 0.0081
UUCACUCGUCACCUUCUCUGAGAGAUUAACA | 0.78 ± 0.042
AUGACUGUCACCAUCUCUGAGAGAUUAACA | 0.817 ± 0.06
UACACUGUCACCUUCUCAGAGAGAAUAACA | 0.076 ± 0.021
UAGUGACACACCUUCUCUGAAAGAUUAACA | 0.384 ± 0.029
UACACUGUCACCUUCUCUCUGAGAUUAACA | 0.0197 ± 0.0062
UACGACUGUCACCUUCUCUGAGAGAUUAACA | 0.746 ± 0.07
UGCACUGUCACCUUCUCUGAGAGAUUAACA | 0.726 ± 0.039
UAGACUGACACCUUCUCUGAGAGAUUAACA | 0.62 ± 0.035
AUCUCUGUCACCUACUCUGAGAGAUUAACA | 0.627 ± 0.042
AUCACGUCACCUUCUCUGAGAGAUUAACA | 0.732 ± 0.041
AUCACUGUCACUUCUCUGAGAGAUUAACA | 0.628 ± 0.044
AUCACUGUCACCUUCAUCUGAGAGAUUAACA | 0.275 ± 0.053
AUUCACUGUCACCUUCUCUGAGAGAUUAACA | 0.737 ± 0.036
UAGUGACUCACCUUCUCUGACACAUUAACA | 0.00928 ± 0.0035
AUCACUGCCACCUUCUCUGAGAGAUUAACA | 0.773 ± 0.044
UAGACUGUCAGCUUCUCUGUGAGAUUAACA | 0.198 ± 0.0095
AUCAACUGUCACCUUCUCUGAGAGAUUAACA | 0.737 ± 0.049
UAGACUGUCGCCUUCUCUGAGAGAUUAACA | 0.822 ± 0.064
UAGUGACUCACCUUCUCUGAGAGGAUUAACA | 0.172 ± 0.015
AUACUGUCACCUUCUCUGAGAGAUUAACA | 0.756 ± 0.043

Sequence | pre-steady-state target cleavage rate
UAGUGACUCACCUUCUCUGACAGAUUAACA | 0.393 ± 0.048
UAGUGAGUCACCUUCACUGAGAGAUUUUGA | 0.0525 ± 0.017
UAGUGACAGACCUUACUCUGAGAGAUUAACA | 0.0198 ± 0.0041
UACACUGUCACCUUCACUGAGAGUUUAACA | 0.356 ± 0.081
UAGUGUCUCACCUUCACUGAGAGAUUAACA | 0.276 ± 0.019
UUCUCUGUCACCAUCUCUGAGAGAUUAACA | 0.514 ± 0.023
UAGUGUGUGACCUUCUCUGUGAGAUUAACA | 0.206 ± 0.016
AUCACUGUCACCUAGUCUGAGAGAUUUUGA | 0.0964 ± 0.023
UACUCUGUCACCUUCUGUGAGAGAUUAACA | 0.533 ± 0.025
UUCACACUCACCUUCUCUGAGAGAUUUUGA | 0.0972 ± 0.024
UAGUGACUCACCUUCUCUGAGAGAUUAAGA | 0.194 ± 0.031
UACACUGUCACCUCUCUCUGAGAGAUUAACA | 0.425 ± 0.029
UAGUGACACACCUUCUCUGAGUGAAUAACA | 0.00377 ± 0.0036
UUCACUGUUACCUUCUCUGAGAGAUUAACA | 0.342 ± 0.032
UACACUGUCACCUUCACUGUGAGAUUAACA | 0.116 ± 0.015
UAGAGUGUCACCUUCUCUGAGAGAUAAACA | 0.362 ± 0.038
UAGAGACUCACCUUCUCUGAGAGAUUAUGA | 0.0764 ± 0.014
UAGACUGUACCUUCUCUGAGAGAUUAACA | 0.572 ± 0.044
UACACUCAGACCUUCUCUGAGAGAUUAAGA | 0.0222 ± 0.0091
UAGUGACAGUCCUUCUCAGAGAGUUUAACA | 0.0044 ± 0.0027
UAGUCUGUCACCUUCUCUGAGUGAUUUACA | 0.0221 ± 0.0058
UAGAGAGUCACCUUCUCUGAGAGAUUAACA | 0.797 ± 0.035
AUCACUGUCACCAUCUCUGAGAGAUAAACA | 0.31 ± 0.03
UACACUGUCACUUCUCUGAGAGAUUAACA | 0.577 ± 0.038
UAGCCUGUCACCUUCUCUGAGAGAUUAACA | 0.752 ± 0.056

Sequence | pre-steady-state target cleavage rate
UAGACUGUCACCGUCUCUGAGAGAUUAACA | 0.769 ± 0.037
UACACGUGUCACCUUCUCUGAGAGAUUAACA | 0.563 ± 0.026
UAGUGACAGACCCUUCUCUGAGAGAUUAACA | 0.0893 ± 0.016
UUGACUGUCUCCUUCUCUGAGAGAUUAACA | 0.746 ± 0.04
UUCAGUGUCACCUUCUCUGAGAGAUAAACA | 0.264 ± 0.033
UAGACUGUCACCUUCUCUGAGAGGAUUAACA | 0.369 ± 0.036
UAGACUGUCACCAUCUCUGUGAGAUUAACA | 0.155 ± 0.013
UACACUAGUCACCUUCUCUGAGAGAUUAACA | 0.663 ± 0.029
UACAGUGUCACCUUCUCUGAGAGAUUAACA | 0.663 ± 0.034
UAGUGACAGUCCUUCUCUGAGGGAUUAACA | 0.0348 ± 0.0076
UACACUGUCGCCUUCUCUGAGAGAUUAACA | 0.708 ± 0.042
UUCACGUCACCUUCUCUGAGAGAUUAACA | 0.702 ± 0.03
UAUACUGUCACCUUCUCUGAGAGAUUAACA | 0.767 ± 0.047
UAGUGUGUCACCUUCUCUGACUCAUUUUGA | 0.0047 ± 0.0045
UACACUUGUCACCUUCUCUGAGAGAUUAACA | 0.631 ± 0.088
UAGUCUCACACCUUCUCUGAGAGAUUAUGA | 0.0207 ± 0.0066
UACUGUGUCACCUUCUCUGAGAGAUUAACA | 0.63 ± 0.027
UUCAACUGUCACCUUCUCUGAGAGAUUAACA | 0.733 ± 0.039
UUCAUCUGUCACCUUCUCUGAGAGAUUAACA | 0.706 ± 0.03
UUGACUGUCACCUUCUCUGAGACAUUAACA | 0.0684 ± 0.0093
UAGUGUGUCACCAUCUCUGACAGAUUAACA | 0.222 ± 0.021
UACAGUGUCAGCUUCUCUGAGAGAUUAACA | 0.622 ± 0.028
AUGACUGUCUCCUUCUCUGAGAGAUUAACA | 0.623 ± 0.037
UAGUCUGUCACCUCCUCUGAGAGAUUAACA | 0.726 ± 0.038
AUCUCUGUCACCUUCUCUGAGAGAUUUUGA | 0.191 ± 0.042
